Epigenetic reg = regulators of epigenetic silencing causing reporter derepression in mouse cells | murine LDR cells, GFP reporter derepression, 30 h | AID 1865 | 280,000 tested, 0.2% active | Potency, µM (doses to about 53.9 µM), for the others: top-dose GFP activation, hits mostly activators; also: % of control where 0% means no effect; nearly all actives have a fitted effect of over 60% in size
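In this reporter-derepression format, murine cells bearing a silenced integrated CMV-GFP locus incubate with test compound (30 h, 37 C), then are washed and imaged; fluorescent objects of 20–120 um count as induced cells.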
HTT aggregate = inhibitors of mutant huntingtin aggregate formation in PC12 cells; Potency, µM (doses to about 46.1 µM), for inactives: at the highest dose activity change, negative = inhibition, actives largely listed as inhibitors; PC12 HttQ103-GFP aggregates, Acumen cytometry, 40 h; 220,000 tested, 1.1% active; also: % is scaled to controls: 0 for no effect and ±100 for the full control effect; nearly all actives have a fitted effect of over 60% in size
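Aggregates are detected as GFP objects 1–25 µm with signal 6 STDEV over background in lysates of induced PC12 cells. These carry Huntingtin exon 1 with 103 glutamines fused to GFP under an ecdysone promoter; compounds titrated.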
HTT cytoprotect = Huntington cell model cytoprotection by ATP luminescence; PC12 HTT-Q103 induced, cytoprotection, ATP luminescence, 40 h; Potency, µM (titrated, usually from 56.4 µM), for the others: cytoprotection (ATP increase), most hits filed as activators; 230,000 tested, 0.14% active; AID 1471; also: % of control where 0% means no effect; nearly all actives have a fitted effect of over 45% in size
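ATP quantification (ATPlite) reports survival of PC12 cells in which tebufenozide, 100 nM final, switches on Htt exon 1 with 103 glutamines linked to GFP; compounds are titrated.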
PINK1 expr mod = PINK1 expression modulation | PINK1 immunofluorescence, high-content cytometry, 24 h | Potency, µM (series often up to 76.6 µM), for the others: at the top dose activation (PINK1 increase), actives largely listed as activators | 410,000 tested, 0.2% active; active = well fitted activation curve with a large enough effect; inconclusive = small, poorly fitted or top-dose-only effect; cell line not stated here; also: % of control where 0% means no effect; nearly all actives have a fitted effect of over 65% in size
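Fluorescence from anti-PINK1 antibody, together with nuclear and cell stains, was scanned on a laser-scanning cytometer. Before staining, stable-line cells were incubated 24 hours with compounds at 5 concentrations; primary antibody 12 h at 10 degrees C.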
Starred values were filed as active, the others as inactive; u = inconclusive; x = no result given; [ ] = another dose, or the depositor's remark. The entries come from a sample that favours hits as a whole. Unless noted, calls follow the shape of the dose curve; as a rule, active = well fitted curve in the direction sought with a large enough effect; inconclusive = small, poorly fitted or top-dose-only effect, or another doubt; inactive = no such curve, though single readings can be large; an effect the other way counts as inactive or inconclusive. Potency is read from the fitted curve at half-maximal effect.

SMILES | Epigenetic reg | HTT aggregate | HTT cytoprotect | PINK1 expr mod
N=c1c2c(n(Cc3ccc(Br)cc3)c3c1CCC3)CCCC2 | -1% | u | -38%[10 µM] | 35µM*
COc1ccc(C(=O)C2CCN(C(=O)c3ccco3)CC2)cc1 | 1% | -9% | -16%[10 µM] | -1%[38.3 µM]
CNC(=O)c1c(NC(=O)c2ccc(S(=O)(=O)N3CCCc4ccccc43)cc2)sc2c1CCN(C)C2 | 22µM* | -22%[9.22 µM] | 1%[10 µM] | u
C=CC[n+]1ccc(/C=C2\C=Cc3cc(C)ccc3N2CC)c2ccccc21 | -4% | 2.2µM* | -189% | 3.2µM*
O=C(N/N=C/c1ccccc1)c1cccc2ccccc12 | x | x | x | 13%
Cc1nc2c(=O)n(C)c(=O)n(C)c2nc1Cl | u | 10µM* | -90%[10 µM] | -3%
Nc1c(C(=O)Nc2ccccc2F)sc2nc(Cc3ccccc3)cc(C(F)(F)F)c12 | 13µM* | -28% | -49% | u
Cc1cc(C)c(S(=O)(=O)n2ccc3ccccc32)c(C)c1 | -5% | 10µM* | -78% | 40µM*
O=C(c1ccc2c(=O)n(Cc3ccc4c(c3)OCO4)c(=S)[nH]c2c1)N1CCCCC1 | -3% | 6% | -8% | 14µM*
N#CC1=C2C=Cc3ccccc3N2CCCC1=O | 1% | 5% | -16% | -1%
O=S(=O)(c1ccc(N2CCCC2)cc1)C(F)(F)F | 0% | 10µM* | -3% | 1%[38.3 µM]
Cc1ccc2nc(-c3cccc(SC4CCCCC4)c3)c(NC3CCCCC3)n2c1 | x | x | x | 8%
COc1ccc(-c2c[n+](CC(=O)c3cccs3)c3n2CCC3)cc1 | 1% | -17%[9.22 µM] | 15%[10 µM] | 0%
CCOC(=O)c1cc(C)n(CC2CCC(C(=O)Nc3ccc(Cl)cc3)CC2)c1C (centres undefined) | 0% | x | x | 1%
CCN(CC)S(=O)(=O)c1ccc2[nH]cc(C(=O)NCCC3=CCCCC3)c(=O)c2c1 | 8% | 10µM* | -80% | 3%
CCCC(=O)C1=C(O)C(C(=O)OC)C(C)(C)CC1=Nc1cccc2ccccc12 (centres undefined) | 0% | 11µM* | 3%[1.9 µM] | 2%
CCN(CC)S(=O)(=O)c1ccc2[nH]cc(C(=O)NCCN3CCCCCC3)c(=O)c2c1 | 0% | 5% | -13% | 1%
CCCNC(=O)C1(C)CCCN(Cc2ccc(C(F)(F)F)cc2)C1 (centres undefined) | x | x | x | 6%
COc1cc(OC)cc(-c2cc3nc(C)c(CCC(=O)Nc4ccc(C(C)=O)cc4)c(C)n3n2)c1 | 1% | x | x | -1%
COc1ccc(CN(C)C(=O)c2cccc(NC(=O)CC3SC(N4CCCCC4)=NC3=O)c2)c(OC)c1 (centres undefined) | x | x | x | 0%
c1ccc(N=c2nc(-c3ccccc3)n(-c3ccccc3)s2)cc1 | x | x | x | 16µM*
COc1ccc(-[n+]2c(C)cc(/C=C3\Sc4ccccc4N3C)cc2C)cc1 | 3.2µM* | 1.1µM* | x | 18%
CC(C)c1csc2nc3n(c(=O)c12)CCCCC3 | 0% | 2%[9.22 µM] | -39% | 1%
Cc1ccc(C(=O)c2c(C)oc3c2C(=O)C(=O)c2ccccc2-3)cc1 | -1% | u | -111% | -3%
CC1Cc2ccccc2N1C(=O)CSc1ccccc1 (centres undefined) | 0% | -13% | -2% | -4%[38.3 µM]
SMILES | Epigenetic reg | HTT aggregate | HTT cytoprotect | PINK1 expr mod
COc1ccc(C(=O)OCCN2C(=O)c3ccccc3C2=O)cc1 | -1% | 2% | 6% | 11µM*
COc1ccc(-c2ccc3c(c2)S(=O)(=O)c2cccc(C(=O)NCCOc4ccccc4)c2C3=O)cc1OC | x | x | x | 35µM*
O=C(COC(=O)c1ccc2c(c1)C(=O)N(c1cccc3ncccc13)C2=O)c1ccc(Cl)cc1 | 9% | -17% | 25%[10 µM] | 10%
Cc1oc2c(c1C(=O)N1CCC(C)CC1)C(=O)c1ccccc1C2=O | 3% | 7.1µM* | x | 0%
CCN1/C(=C/C(=O)c2ccco2)Sc2ccccc21 | 9% | u | -24% | -1%
C(=N\Nc1nc(Nc2ccccc2)nc(Nc2ccccc2)n1)/c1cccnc1 | u | 4.5µM* | -9%[10 µM] | 0%
COC(=O)c1sccc1OCc1cccc(OC)c1 | 0% | 15% | 2% | 2%
CCOC(=O)c1ccc(COC(=O)CCc2nc3ccccc3[nH]c2=O)o1 | 0% | 2.8µM* | -7%[10 µM] | -1%
Cn1c(NC(=O)c2ccc(F)cc2)nc2ccccc21 | x | x | x | 2%
CCn1nc(C)c(C(=O)Nc2cc(Oc3ccc(Cl)cc3)cc([N+](=O)[O-])c2)c1C | -6% | -24% | -46% | 10µM*
Cc1ccc(C(=O)C2CCN(C(=S)NCC3CCCO3)CC2)cc1 (centres undefined) | 3% | -4%[9.22 µM] | 12%[10 µM] | 1%
CCN1CCN(C(c2cccs2)C(C)NC(=O)c2ccco2)CC1 (centres undefined) | 12% | 9% | 9% | -5%[38.3 µM]
O=C(Nc1nc2c(F)cccc2s1)c1ccc(S(=O)(=O)N2CCCc3ccccc32)cc1 | 4% | x | x | 12%
O=C(Nc1cccc(F)c1)Nc1nnc([C@@H]2C[C@H](O)[C@@H](CO)O2)s1 | x | x | x | -1%
Cc1cc(Br)ccc1NC(=O)C1CCCN(S(=O)(=O)c2cccc3nonc23)C1 (centres undefined) | u | x | x | 4%
Cc1ccc2nc(NC(=O)C3CCN(S(=O)(=O)c4cccs4)CC3)sc2c1 | 0% | -24% | 3.5µM* | 0%[38.3 µM]
CCN1/C(=C/C=C/c2oc3ccc(-c4ccccc4)cc3[n+]2CC)Oc2ccc(-c3ccccc3)cc21 | 83% | 0.35µM* | -94%[10 µM] | u
CCN(CC)c1nc(-c2ccccn2)nc(-c2ccccc2)c1C#N | 17% | 5µM* | -124% | 3%
O=C(CSc1ncn[nH]1)Nc1nc(-c2ccccc2)ns1 | -3% | 22µM* | 3%[0.074 µM] | 4%[38.3 µM]
CCN1/C(=C/c2ccc3cc(C)ccc3[n+]2CC)Sc2ccccc21 | u | 0.35µM* | -68%[10 µM] | 8%
COc1ccc(NC(=O)c2sc3nc(-c4cccnc4)ccc3c2N)cc1OC | 7.1µM* | 8%[9.22 µM] | -1%[10 µM] | 2%
Cc1ccc(C2(c3ccc(C)cc3)CC2C(=O)Nc2ccc([N+](=O)[O-])cc2O)cc1 (centres undefined) | 0% | 7.1µM* | -68% | u
Cc1nn(C(C)(C)C)c(OC(=O)c2cccs2)c1S(=O)(=O)c1ccccc1 | 0% | 13µM* | -16%[0.074 µM] | -1%
Cc1cc2ncn(S(=O)(=O)c3ccc(S(N)(=O)=O)cc3)c2cc1C | x | x | x | -2%
CCCn1c(/C=N/Nc2nc3ccccc3[nH]2)nc2ccccc21 | u | 16µM* | -9%[10 µM] | 12%
SMILES | Epigenetic reg | HTT aggregate | HTT cytoprotect | PINK1 expr mod
O=C1CCCC2=C1C(c1ccc(Cl)cc1)n1c(s/c(=C\c3ccc4ccncc4c3)c1=O)=N2 (centres undefined) | 0% | -13% | 18%[10 µM] | -1%
Oc1c(Cl)cc(Cl)c2cccnc12 | u | 8.9µM* | -48% | 8%
COCc1nnc(NC(=O)c2ccc(S(=O)(=O)N3CCCc4ccccc43)cc2)o1 | 0% | u | -134% | 8%
O=C(Nc1ccc(N2CCN(C(=O)c3ccccc3)CC2)cc1)c1ccc(Br)o1 | 0% | u | 1%[0.074 µM] | 3%
Cc1noc(/C=C/c2cccnc2)c1[N+](=O)[O-] | x | x | x | -4%
CCc1c(O)nc(SCC(=O)Nc2ccc(Br)cc2)n(-c2ccc(C)cc2)c1=O | x | x | x | 1%
O=C(O)c1cccc(NC(=S)NC(NC(=O)c2cccc([N+](=O)[O-])c2)C(Cl)(Cl)Cl)c1 (centres undefined) | 3% | 15%[9.22 µM] | 1%[10 µM] | 1%
O=C(CCSc1nnc2scc(-c3ccccc3)n12)NCc1ccc2c(c1)OCO2 | -1% | -7% | 13%[0.074 µM] | 0%
COc1cc(/C=C(\C#N)c2nc3ccccc3[nH]2)cc(Cl)c1OCc1ccccc1Cl | 11µM* | x | x | u

Assay outcomes deposited in PubChem by National Center for Advancing Translational Sciences (NCATS).
